Source: PubChem BioAssay (several laboratories)
EBNA-1 inh – EBNA-1 DNA-binding inhibitors, primary screen, biochemical, fluorescence polarization. AID 1950, 2009. inhibition, % at 14.8 µM. 300,000 compounds, 0.34% hits; in the data active = inhibition above about 28%
dFosB act – activators of delta FosB homodimer, primary screen, biochemical, fluorescence polarization, TAMRA-CDK5 oligo, single point; Protein FosB (Mus musculus), P13346; purified delta FosB; percent of positive-control signal above neutral wells; activation, % at 25 µM; 340,000 compounds, 0.99% hits; AID 493131, 2011;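 active = mean activation above about 17%, with every replicate also reaching it, limit read from the data, passing the limit was not always enough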
Target sequence (P13346 whole entry, looked up): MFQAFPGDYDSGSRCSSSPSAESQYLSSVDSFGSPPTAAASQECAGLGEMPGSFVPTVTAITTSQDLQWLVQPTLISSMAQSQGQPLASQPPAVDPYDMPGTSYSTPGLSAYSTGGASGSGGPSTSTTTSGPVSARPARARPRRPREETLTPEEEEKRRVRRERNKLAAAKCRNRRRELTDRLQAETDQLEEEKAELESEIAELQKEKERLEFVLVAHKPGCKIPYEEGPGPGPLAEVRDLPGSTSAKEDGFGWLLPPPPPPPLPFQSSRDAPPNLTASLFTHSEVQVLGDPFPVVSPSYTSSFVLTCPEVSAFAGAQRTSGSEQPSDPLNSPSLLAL
PolyA inh – polyadenylation inhibitors in yeast reporter cells, primary screen, luminescence, S. cerevisiae; S. cerevisiae SKY197-pL101 polyadenylation reporter, beta-gal luminescence; efflux-impaired pdr1/pdr3 knockout yeast; score 100 = 6 SD above DMSO; activity score, % at 12 µM; 300,000 compounds, 0.02% hits; AID 1875, 2009;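 active = lowest replicate activity score at least 50, where 100 means six control SD above control mean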;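 note: yeast exposed to compound for 9 h at 30 °C; higher score means more reporter readthrough which indicates perturbed polyadenylation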
ZTA DNA inh – ZTA (EBV) inhibition in EBNA-1 counter-screen | P03206 | ZTA-DNA binding, fluorescence polarization | inhibition, % at 11 µM | 320,000 compounds, 0.15% hits; in the data active = inhibition above about 33%
Target sequence (P03206 whole entry, looked up): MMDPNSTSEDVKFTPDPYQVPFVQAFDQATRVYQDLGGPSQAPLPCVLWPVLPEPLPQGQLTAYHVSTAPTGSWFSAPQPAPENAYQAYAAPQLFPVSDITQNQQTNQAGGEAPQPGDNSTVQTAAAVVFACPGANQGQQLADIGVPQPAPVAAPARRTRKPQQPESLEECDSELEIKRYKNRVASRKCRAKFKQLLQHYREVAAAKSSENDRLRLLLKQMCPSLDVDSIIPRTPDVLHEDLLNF
NLRP3 yeast inh – NALP3 inflammasome inhibitors in reconstituted yeast, primary screen, luminescence, uHTS | Yeast reconstituted NLRP3/ASC/caspase-1, beta-gal luminescence, 24 h | inhibition, % at 10 µM | 330,000 compounds, 0.39% hits | AID 2825, 2010;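 active = inhibition of 50% or more; inactive = inhibition below 50%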
NALP1 yeast inh – NALP1 inflammasome inhibitors in reconstituted yeast, colorimetric, S. cerevisiae, triplicate retest; S. cerevisiae NALP1/ASC/caspase-1 growth, X-gal OD620, 72 h; inhibition, % at 10 µM; 280,000 compounds, 0.61% hits; in the data active = inhibition mostly above about 24%, no sharp cut-off; inactive = mostly below about 32%
Of the large screens only hits and unclear results are named; the others gave an inactive call. Sampled rows, rich in hits. Any-hit rate of the full collection: about 2.2%.

O=C(O)Cc1ccc(NC(=O)Nc2ccc(Br)cc2)cc1	NALP1 yeast inh 32.2
O=C(Nc1cccnc1)c1sc(Nc2ccccc2)nc1-c1ccccc1	EBNA-1 inh 88.7
COc1ccc(Br)cc1-c1noc(-c2ccncc2)n1	none
C[C@@H]1C(c2cccc(Cl)c2)=NN(c2ccc(Br)cc2)[C@H]1C(=O)N1CCOC1=O	none (no result: EBNA-1 inh, PolyA inh, ZTA DNA inh, NLRP3 yeast inh, NALP1 yeast inh)
Cc1cc2nc(-c3ccc(SCC(=O)NC(C)C)nc3)[nH]c2cc1C	none (no result: dFosB act)
Cc1ccc(C2(C)NC(=O)N(Cc3c(C)noc3C)C2=O)cc1 (centres undefined)	NALP1 yeast inh 19.4
COc1ccc(CN(C(=O)c2ccc(C)cc2)C2CCS(=O)(=O)C2)cc1 (centres undefined)	none
O=c1[nH]cnc2c1ncn2[C@@H]1O[C@H](COS(=O)(=O)O)[C@@H](O)[C@H]1O	none (no result: EBNA-1 inh, PolyA inh, ZTA DNA inh, NALP1 yeast inh)
Cc1ccc(N2CCN(CC(=O)Nc3c(C(=O)C4CC4)oc4ccccc34)CC2)cc1	NALP1 yeast inh 47 (no result: EBNA-1 inh, dFosB act, PolyA inh, ZTA DNA inh, NLRP3 yeast inh)
COCCN1Cc2cccc(C(=O)NCCc3ccccc3)c2C1=O	none
Cc1ccc(NC(=O)CSc2nsc(SCC(=O)Nc3ccc(C)cc3C)c2C#N)c(C)c1	none
O=C(CCc1nc2cccnc2n1Cc1ccccc1)N1CCOCC1	NALP1 yeast inh 36
COc1cccc(C(=O)OCC(=O)c2ccc(Br)s2)c1OC	none (no result: EBNA-1 inh, PolyA inh, NALP1 yeast inh)
C=CCNc1nc(-c2ccccc2)nc(-n2ccnc2)n1	none
CC(C)(C)NCC(=O)c1c[nH]c2ccccc12	NALP1 yeast inh 30
CSc1ccc(/C=N/N(C)S(=O)(=O)c2ccc(C)cc2)cc1	none
Cc1cc(C)c(NC(=O)Cn2nnc(C(=O)NCc3cccs3)c2N)c(C)c1	none
COc1ccc(NC(=O)Cn2cnc3ccccc3c2=O)cc1OC	none
NCCCCCc1nnc(SCc2ccc(Cl)cc2Cl)o1	none
Cc1ccc(CN2CC(C(=O)NCCC3=CCCCC3)CC2=O)cc1 (centres undefined)	none (no result: EBNA-1 inh, PolyA inh, NALP1 yeast inh)
COc1ccc(/C=C2\SC(=S)N(CCC(=O)Nc3ccc(O)cc3)C2=O)cc1	dFosB act 34.3
Cc1ccc(NC(=O)CN(C)C(=O)COc2cccc3cccnc23)cc1	NALP1 yeast inh 64
Cc1cccc(NC(=O)c2cc(-c3ccc(C)c(C)c3O)n[nH]2)c1	dFosB act 32.6 (no result: EBNA-1 inh, ZTA DNA inh)
O=C(CCC(=O)c1ccc[nH]1)c1ccc(Cl)cc1	NALP1 yeast inh 27.2
Cc1ccc2nc(NC(=O)C3CCN(S(=O)(=O)c4cccs4)CC3)sc2c1	dFosB act 33
CCOC(=O)COc1ccc2ccccc2c1/C=C/[N+](=O)[O-]	NALP1 yeast inh 79.2 (no result: NLRP3 yeast inh)
NS(=O)(=O)c1cccc(NC(=O)CSc2n[nH]c(-c3ccccc3Br)n2)c1	none (no result: EBNA-1 inh, PolyA inh, ZTA DNA inh, NLRP3 yeast inh, NALP1 yeast inh)
Cc1csc(NC(=O)CSc2nc3ccccc3s2)n1	none
Cc1ccc(NC(=O)COc2cccc(-n3cnnn3)c2)cc1[N+](=O)[O-]	dFosB act inconclusive
COc1ccc(CCn2nnc(-c3ccc(NC(C)=O)c(Cl)c3)n2)cc1	dFosB act 33
O/N=C(\c1ccccc1)c1nccc2ccccc12	none
COCCCN1Cc2cccc(C(=O)O)c2C1=O	NALP1 yeast inh 38
COc1cccc2sc3ccc(NCCC4CCCN4C)cc3c(=O)c12 (centres undefined)	none
COc1ccc(/C=C/C(=O)Nc2ccc(OC)cc2[N+](=O)[O-])cc1	none
COc1ccc(C(=O)Nc2nc3ccccc3s2)c(OC)c1	none (no result: NALP1 yeast inh)
COc1cc(CCC(=O)N2CCN(S(=O)(=O)c3ccc(C)cc3)CC2)cc(OC)c1OC	none (no result: EBNA-1 inh, PolyA inh, NALP1 yeast inh)
COc1cc(/C=C2\SC(=S)N(NC(=O)c3ccncc3)C2=O)ccc1O	dFosB act 33, PolyA inh 92
COc1ccc(C2=NN(C(=O)CCC(=O)O)C(c3ccc([N+](=O)[O-])cc3)C2)cc1 (centres undefined)	none (no result: EBNA-1 inh, ZTA DNA inh)
O=C(Nc1ccn(CCCNCc2ccccc2)c(=O)n1)OCc1ccccc1	none (no result: EBNA-1 inh, PolyA inh, ZTA DNA inh, NLRP3 yeast inh, NALP1 yeast inh)
O=C(c1cc2cc(Cl)ccc2o1)N1CCCC1	NALP1 yeast inh 35
CCN(CC)CCNc1nc2cc(OC)c(OC)cc2c2nc(-c3ccccc3)nn12	dFosB act 151.3
CN(CCc1ccccn1)C(=O)CCC1CCCN(C(=O)c2n[nH]c3c2CCCC3)C1 (centres undefined)	none
Cc1ccc(C(=O)Nc2ccc(N3CCCC3)cc2)c(C)c1	dFosB act 49
O=C(Nc1ccc(N2CCCC2)cc1)c1ccccc1[N+](=O)[O-]	dFosB act 25
CCC(=O)N1c2ccc(S(=O)(=O)CCC(=O)N3CCN(c4ccccc4F)CC3)cc2CC1C (centres undefined)	none
O=C(c1cc(-c2ccccn2)nc2ccc(Cl)cc12)N1CCN(CCc2ccccc2)CC1	none
O=C(O)CCCN1C(=O)/C(=C/C=C/c2ccco2)SC1=S	EBNA-1 inh 45, PolyA inh inconclusive, ZTA DNA inh 88
OCCN1CCN(c2nc(NCc3ccco3)c3ccccc3n2)CC1	none
O=C(CNC1CCCC1)Nc1ccc(N2CCCCCC2)cc1	NALP1 yeast inh 30
Cc1ccccc1N1C(=O)c2sc3nc4c(c(=O)n3c2C1=O)CCC4	none
CC(=O)c1c(C)[nH]c(C(=O)OCC(=O)c2c[nH]c3ccccc23)c1C	none (no result: EBNA-1 inh, PolyA inh, NALP1 yeast inh)
Cc1ccc(NS(=O)(=O)c2ccc(NC(=O)c3ccc(-c4ccccc4)cc3)cc2)c(C)c1	dFosB act 54.4 (no result: NALP1 yeast inh)
O=C(CSc1nnc(SCc2ccc(Cl)cc2)s1)N/N=C/c1ccc(Cl)cc1Cl	none
Cc1ccc(-c2cc(N)n(-c3ccc(F)cc3)n2)cc1	NALP1 yeast inh 29
O=C(N/N=C/c1sc(=O)n(Cc2ccc(Br)cc2)c1Cl)c1ccco1	dFosB act 35
Cn1c(N)c(C(=O)CSc2nnnn2-c2ccccc2)c(=O)n(C)c1=O	none
CN(C)c1ccc(N/C=C/C(=O)C(C)(C)C)cc1	EBNA-1 inh active, ZTA DNA inh active
Cc1ccccc1NC1=C/C(=N\S(=O)(=O)c2ccc(C(=O)O)cc2)c2ccccc2C1=O	ZTA DNA inh 57.4
O=[N+]([O-])c1ccc(Nc2nc(N/N=C\c3ccc4c(c3)OCO4)nc(N3CCCCC3)n2)cc1	dFosB act 63
Cc1cc(C)cc(OCC(O)CN2CCC(CN3C(=O)c4cccc5cccc(c45)C3=O)CC2)c1 (centres undefined)	dFosB act 52 (no result: NALP1 yeast inh)
CCC(CC)NC(=O)C1CC(=O)N(CCc2ccc(F)cc2)C1 (centres undefined)	none
Cc1cccc(OCC(=O)Nc2ccc(N3CCCC3)cc2)c1C	dFosB act 47
CC(C)c1nc2ccccn2c1NC1CCCCC1	NALP1 yeast inh 24.3
O=c1[nH]c2cccnc2n1Cc1ccccc1	NALP1 yeast inh 41
Cc1ccc(S(=O)(=O)CCC(=O)Nc2nc(C(C)(C)C)cs2)cc1	none
